About 18,000 (9%) of roughly 200,000 compounds were called active. This is one part of a sample in which actives are shown more often than they occur. Rule as the data show it: active = inhibition above about 50%; inactive = the rest.
Experiment: Leishmania major promastigote growth inhibition, primary screen (AID 1063);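 also: promastigotes grown with compound for 44 hours at 28 °C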
Conditions: Leishmania major promastigotes, resazurin fluorescence viability; at 10 µM; hits give high values
For Cc1ccc(S(=O)(=O)Nc2nc(N)n(-c3ccccc3)n2)cc1, the inhibition was -11% (inactive). In the case of Cc1ccnc(SCC(N)=O)n1, the inhibition is reported as -7.56% (inactive). For Cc1nnc(SCC(=O)N2c3ccccc3C(C)(c3ccc(Cl)cc3)CC2(C)C)s1 (stereo unspecified), the inhibition was 56.6% (active). With Cc1ccc(OCC(O)CN2CCN(CC(O)COc3ccc(C)cc3Cl)CC2)c(Cl)c1 (stereo unspecified) the inhibition was -0.86% (inactive). In the case of Cc1nnc(SCc2cccc(Cl)c2)n(N)c1=O, the inhibition is reported as 9.66% (inactive). For O=C(CCn1ccc([N+](=O)[O-])n1)Nc1nccs1, the inhibition was 11.6% (inactive). For CCOC(=O)C1CCN(C(c2cc3cc(C)cc(C)c3[nH]c2=O)c2nnnn2C2CCCCC2)CC1 (stereo unspecified), the inhibition was 88.6% (active). In the case of CC(=O)O[C@]1(C(C)=O)CC[C@H]2[C@@H]3C=C(C)C4=CC(=O)CC[C@]4(C)[C@H]3CC[C@@]21C, the inhibition is reported as 69.8% (active). For C/C(=C\C(=O)c1cccnc1)Nc1ccc(C)c(C)c1, the inhibition was 20.1% (inactive). With CCOC(=O)C(=Cc1ccccc1OC)C(=O)OCC the inhibition was 53.7% (active). For C/C(=N\N=C(N)N)c1ccc(Cl)cc1, the inhibition was 98.8% (active). For CCC(C)NC(=O)c1ccc(N2CCC3(CC2)OCCO3)c([N+](=O)[O-])c1 (stereo unspecified), the inhibition was -0.6% (inactive). For CCOc1cc(N2CCOCC2)c(OCC)cc1NC(=O)c1ccc(C)s1, the inhibition was 6.96% (inactive). For c1ccc2c(c1)OCC(c1nn3cnnc3s1)O2 (stereo unspecified), the inhibition was -7.7% (inactive). In the case of N#C/C(=C(\O)CCl)c1nnc2n1CCCCC2, the inhibition is reported as -1.52% (inactive). With NS(=O)(=O)c1ccc(NC(=O)COC(=O)CCc2c[nH]c3ccccc23)cc1 the inhibition was -4.64% (inactive). In the case of COC(=O)c1nc2ccccc2s1, the inhibition is reported as -8.95% (inactive). For CCOC(=O)CNc1nc(Cl)nc(Nc2ccccc2)n1, the inhibition was 6.65% (inactive). With N#Cc1cc([N+](=O)[O-])ccc1Oc1cccc(/C=N/NC(=O)c2ccc(Cl)cc2)c1 the inhibition was 15.7% (inactive). For COc1ccc(C)cc1NC(=O)c1ccc(-c2ccc(C(C)=O)cc2)o1, the inhibition was -4.3% (inactive). With Cc1ccccc1C(CC(=O)c1cccs1)C(C#N)C#N (stereo unspecified) the inhibition was 83.5% (active). In the case of Nc1nc(SCC(=O)NNc2c(Cl)cc(Cl)cc2Cl)n[nH]1, the inhibition is reported as -7.01% (inactive). For O=C(C(c1ccccc1)c1ccccc1)N1CCN(CC(O)COc2ccccc2)CC1 (stereo unspecified), the inhibition was 9.16% (inactive). For CCOC(=O)c1sc(NC(=O)CSc2n[nH]c(CC)n2)nc1C, the inhibition was -7.68% (inactive). With CCOC(=O)c1c(N)nn(C(=O)c2ccccc2)c1-c1ccccc1 the inhibition was 1.03% (inactive). In the case of CCC(C)(C(=O)Nc1ccccc1C)N(C(=O)CNC(C)=O)c1ccc(C)cc1 (stereo unspecified), the inhibition is reported as -4.62% (inactive). With Cn1c(=O)c2c(nc(CN3CCOCC3)n2Cc2ccccc2)n(C)c1=O the inhibition was -4.56% (inactive). With CCCCN(C)C(=O)c1ccc2c(c1)N(CC)C(=O)c1ccccc1S2(=O)=O the inhibition was -6.56% (inactive). For Cc1ccc(-c2noc(CC(c3ccccc3)c3ccccc3)n2)cc1, the inhibition was 7.54% (inactive). In the case of O=C(Nc1nc2ccc(S(=O)(=O)N3CCCC3)cc2s1)C1CCCO1 (stereo unspecified), the inhibition is reported as 2.48% (inactive). For Cc1nccc(-c2ccc(-n3c(C)ccc3C)cc2)n1, the inhibition was 41.6% (inactive). In the case of COc1ccc(NC(=S)NC2CCS(=O)(=O)C2)cc1 (stereo unspecified), the inhibition is reported as 6.02% (inactive). In the case of CCCCCCCCC(=O)NCCOc1ccccc1, the inhibition is reported as -9.39% (inactive). With NC(=O)C[n+]1cccc(C(N)=O)c1 the inhibition was -3% (inactive). With Cc1ccc(C(=O)N/C(=C/c2cccs2)C(=O)NCC2CCCO2)cc1 (stereo unspecified) the inhibition was -3.66% (inactive). With O=c1[nH]c(=S)[nH]c2[nH]c(=S)[nH]c12 the inhibition was 7.12% (inactive). With Cc1ccc(-n2ncc3c(=O)n(-c4ccc(C)c(C)c4)c(-c4ccco4)nc32)cc1 the inhibition was 51.5% (active). With Fc1ccc(Cn2nnnc2C(c2cccs2)N2CCCCCC2)cc1 (stereo unspecified) the inhibition was 5.18% (inactive). With COc1cccc(C(=O)Nc2cccnc2)c1OC the inhibition was -4.33% (inactive). For C=CCOCCN(C)C1=NS(=O)(=O)c2ccccc21, the inhibition was -5.84% (inactive). For CCOC(=O)c1c(C)[nH]c2c1-c1ccccc1C(=O)C2=O, the inhibition was 100% (active). In the case of O=C(Cc1ccc(F)cc1)N1CCN=C1SCc1cccc([N+](=O)[O-])c1, the inhibition is reported as 46.3% (inactive). In the case of O=c1nc(N/N=C/c2ccco2)cn[nH]1, the inhibition is reported as -3.61% (inactive). With Cc1nn(CC(=O)Nc2ccc(C#N)cc2)c(C)c1[N+](=O)[O-] the inhibition was -6.73% (inactive). For CN(C)S(=O)(=O)c1cccc(NC(=O)COC(=O)/C=C/c2cccs2)c1, the inhibition was -4.76% (inactive). With Cc1ccc(C(=O)N2CCN(C3CCCCC3)CC2)s1 the inhibition was -10.8% (inactive). In the case of CCOC(=O)Cn1c(=O)oc2cc(S(=O)(=O)N(C)Cc3ccco3)ccc21, the inhibition is reported as 98.7% (active). For Cc1nc(N2CCOCC2)sc1C(=O)NN, the inhibition was 7.46% (inactive). For CN1CCN(NC(=O)c2ccc(S(=O)(=O)N3CCCCCC3)cc2)CC1, the inhibition was -0.39% (inactive). For CC(=O)C1=C(C)NC2=C(C(=O)CC(C)(C)C2)C1C (stereo unspecified), the inhibition was -3.1% (inactive). In the case of O=[N+]([O-])c1ccc(N2CCN(CC(O)COc3ccccc3)CC2)cc1 (stereo unspecified), the inhibition is reported as 32.1% (inactive). In the case of CCCn1nc(C(=O)N2CCCc3ccccc32)c2ccccc2c1=O, the inhibition is reported as 26.1% (inactive). With COc1ccc([N+](=O)[O-])cc1NC(=O)CC1SC(=Nc2cccc(C)c2C)N(/N=C(\C)c2ccc(C)cc2)C1=O (stereo unspecified) the inhibition was 30.7% (inactive). For OC(COCCC12CC3CC(CC(C3)C1)C2)CN1CCCCC1 (stereo unspecified), the inhibition was 92.4% (active). In the case of CCn1c(O)c(N=NC(=O)c2cccc(S(=O)(=O)N3CCCCC3)c2)c2ccccc21, the inhibition is reported as 3.18% (inactive). With COC(=O)N/N=C/c1ccc(/C=N/NC(=O)OC)cc1 the inhibition was -5.23% (inactive). In the case of C=CCCC(=O)Nc1nc(C)c(-c2csc(Nc3ccc(Cl)cc3)n2)s1, the inhibition is reported as 40.7% (inactive). For CCOC(=O)C1CCN(C(=O)c2ccccc2N(C)S(=O)(=O)c2ccccc2)CC1, the inhibition was 53.4% (active). For C=CCN(c1ccc(C(N)=O)cc1)S(C)(=O)=O, the inhibition was -6.04% (inactive). In the case of CCN(CC)S(=O)(=O)c1ccc(Cl)c(NC(=O)c2ccncc2)c1, the inhibition is reported as 19.7% (inactive). For COc1ccccc1N(C(=O)Cn1nnc2ccccc21)C(C(=O)NCc1ccco1)c1ccc(C)o1 (stereo unspecified), the inhibition was -2.13% (inactive). With CCCCCN(C(=O)NC(=O)Nc1cccc(C)c1C)S(C)(=O)=O the inhibition was -14.4% (inactive). For CCS(=O)(=O)C1=NSC2=NC(=O)/C(=C\c3cc(C)n(-c4cccc(OC)c4)c3C)C(=N)N21, the inhibition was -2.58% (inactive). In the case of COC(=O)c1c(NC(=O)CCCC(=O)O)sc2c1CCCCC2, the inhibition is reported as -4.64% (inactive). In the case of CN(C)C(=O)N1CCNCC1, the inhibition is reported as -4.41% (inactive). In the case of COc1ccc(C2CC(c3ccc(C)cc3)Nc3nc(N)nn32)cc1 (stereo unspecified), the inhibition is reported as 3.08% (inactive). In the case of Cc1ccccc1CN1C[C@@H]2C[C@@H](c3cn(C)nc3-c3ccccc3)N3CCC[C@@]23C1=O, the inhibition is reported as 9.77% (inactive). For C/C(=N\NC(=O)CSc1nc2ccccc2c(=O)n1-c1ccccc1C)c1cccs1, the inhibition was 91% (active). With Cc1ccc(-n2c(O)c(C=Nc3ccc(S(=O)(=O)Nc4ncccn4)cc3)c3ccccc3c2=O)cc1C the inhibition was -5.1% (inactive). In the case of Cc1ccc2nc(COc3ccc(N(C)S(=O)(=O)c4ccccc4)cc3)cc(=O)n2c1, the inhibition is reported as -0.08% (inactive). For CN(C)c1cc[n+](Cc2ccccc2)cc1, the inhibition was -2.95% (inactive). With Cc1ccc(C(=O)NC(=S)NCc2cccnc2)cc1 the inhibition was 2.7% (inactive). With Cc1ccsc1C(=O)N/N=C/c1ccc([N+](=O)[O-])cc1 the inhibition was -8.42% (inactive). For O=C(/C=C/c1ccc(F)cc1)Nc1cccc(S(=O)(=O)Nc2cccc(C(F)(F)F)c2)c1, the inhibition was 50.4% (active). In the case of O=C(NC1CCN(Cc2ccccc2)CC1)c1ccccc1F, the inhibition is reported as 62.4% (active). With O=C(NCCCn1ccnc1)C(=O)c1cn(CC(=O)N2CCCCCC2)c2ccccc12 the inhibition was 10.8% (inactive). In the case of COc1ccccc1C(c1nnnn1C(C)(C)C)N1CCN(Cc2ccccc2)CC1 (stereo unspecified), the inhibition is reported as 17.2% (inactive). For COc1ccc(Cc2n[nH]c(=S)n2NC(=O)Nc2ccc(C)cc2)cc1, the inhibition was -2.58% (inactive). With Cc1ccc(-n2c(SCC(=O)NCc3ccc4c(c3)OCO4)nnc2-c2cccnc2)c(C)c1 the inhibition was 7.56% (inactive). With COc1ccc(C(=O)CSc2nnc(-c3ccco3)o2)cc1 the inhibition was -1.52% (inactive). For CCN(CC)S(=O)(=O)c1ccc(NC(=O)c2cccnc2Cl)c(NC(=O)c2cccnc2Cl)c1, the inhibition was -1.01% (inactive). With CCOC(=O)c1ccccc1NC(=O)CSc1nc2ccccc2c(=O)[nH]1 the inhibition was 6.6% (inactive). With COc1ccc(CC(=O)N/N=C(\C)c2ccccn2)cc1 the inhibition was 75.9% (active). For c1ccc(-c2noc(-c3cccs3)n2)nc1, the inhibition was -1.93% (inactive). For CC1(C)CC(=O)c2cnc3nc4ccccc4n3c2C1, the inhibition was 0.4% (inactive). In the case of COc1ccc(-c2csc(NC(=O)c3ccc(N4C(=O)CCC4=O)cc3)n2)cc1OC, the inhibition is reported as 6.8% (inactive). For CC(=O)Nc1ccc(NC(=O)C(C)n2c3ccccc3c3nc(=O)cc(C)n32)cc1 (stereo unspecified), the inhibition was 2.66% (inactive). With COc1ccc(N2CCN(c3ccc([N+](=O)[O-])nc3)CC2)cc1 the inhibition was -3.36% (inactive). In the case of COc1ccc2ccccc2c1CNc1nnnn1C, the inhibition is reported as 1.31% (inactive). With CCC(=O)Oc1cccc(C(=O)Nc2ccc(-c3nnc(-c4ccco4)o3)cc2)c1 the inhibition was 98.9% (active). In the case of CCOC(=O)C1=C(N)N(c2ccc(C)cc2)C2=C(C(=O)CCC2)C1c1cccs1 (stereo unspecified), the inhibition is reported as 92.3% (active). In the case of CCC(=O)Nc1c(S(=O)(=O)c2ccccc2)c2nc3ccccc3nc2n1Cc1ccccc1, the inhibition is reported as 32.2% (inactive). With CN1C(=O)/C(=N/OC(=O)c2ccccc2Br)c2ccccc21 the inhibition was -16.5% (inactive). With c1ccc2sc(NN=C3CCCC3)nc2c1 the inhibition was 57% (active). In the case of CCOc1ccc2nc(SC(CC)C(=O)Nc3cc(C)on3)sc2c1 (stereo unspecified), the inhibition is reported as 6.15% (inactive). With CSc1ccc(/C=N/N2CCN(Cc3ccccc3Cl)CC2)cc1 the inhibition was -7.46% (inactive). For CCOC(=O)C1(CC2CCCCO2)CCN(Cc2nc(-c3cccs3)oc2C)CC1 (stereo unspecified), the inhibition was 19.6% (inactive). For COc1ccc(CN(C)Cc2nc3cc(OC)c(OC)cc3c(=O)[nH]2)c(OC)c1, the inhibition was 1.39% (inactive). With CCOc1cccc2c1OC1(CCCCC1)N1N=C(c3cccnc3)CC21 (stereo unspecified) the inhibition was 57.3% (active). With N#Cc1ccc(N2Cc3ccccc3/C2=N/C(=O)Nc2ccc(Cl)cc2)cc1 the inhibition was 71.6% (active). In the case of C/C(=N\OC(=O)c1ccccc1)c1c(C)nc2cc(C)ccn12, the inhibition is reported as 5.76% (inactive).
